Here are results for 9 compounds from PubChem BioAssay (Tox21).

Assay [1] concerns the target Luciferin 4-monooxygenase (Photinus pyralis) (UniProt P08659). In words: qHTS assay to identify small molecule inhibitors of firefly luciferase (AID 1224835). Further: nearly all actives have a fitted effect of over 25% in size. Further: potency means the concentration at half of the fitted maximal effect. The gist of the method: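 Quantitative HTS format; KM concentrations of both substrates. Purified P. pyralis FLuc activity quantified from luminescence images.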
(qHTS replaces the single test concentration by a dilution series.)

Assay [2] in a line: qHTS assay to identify small molecule agonists of the constitutive androstane receptor (CAR) signaling pathway - cell viability counter screen (AID 1224836). Further: nearly all actives have a fitted effect of over 45% in size. The gist of the method:
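Compound titrations (15 concentrations) went onto HepG2-CYP2B6-hCAR cells 4 h after seeding, alongside PK11195 at a final 0.75 uM; a 23 h, 37 C/5% CO2 incubation preceded CellTiter-Fluor viability measurement.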

Assay [3] can be described thus: qHTS assay to identify small molecule antagonists of the constitutive androstane receptor (CAR) signaling pathway - cell viability counter screen (AID 1224837). Further: nearly all actives have a fitted effect of over 45% in size. The gist of the method:
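Read-out: CellTiter-Fluor fluorescence after 23 hr at 37 C/5% CO2. Cells: HepG2 double-stable for hCAR and CYP2B6-2.2kb. Compounds tested at 15 concentrations in the presence of CITCO, final concentration 50 nM.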

Assay [4] concerns the target Nuclear receptor subfamily 1 group I member 3 (Homo sapiens) (UniProt Q14994). As to the kind of experiment: qHTS assay to identify small molecule agonists of the constitutive androstane receptor (CAR) signaling pathway (AID 1224839). Further: nearly all actives have a fitted effect of over 15% in size. Further: potency means the concentration at half of the fitted maximal effect.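 On activation: HepG2 cells stably carrying human CAR and a CYP2B6 luciferase reporter.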 A digest of the protocol:
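In this screen, CAR-driven CYP2B6 promoter activity is measured by luminescence in HepG2-CYP2B6-hCAR cells after 24 h with test compounds and 0.75 uM PK11195 (final concentration).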

Assay [5] addresses Thyrotropin receptor (Homo sapiens) (UniProt P16473). As to the kind of experiment: qHTS assay to identify small molecule agonists of the thyroid stimulating hormone receptor (TSHR) signaling pathway (AID 1224843; calls by dose curve; further: nearly all actives have a fitted effect of over 45% in size; further: potency means the concentration at half of the fitted maximal effect). The gist of the method:
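Using 15 concentrations per compound in triplicate, cAMP production was monitored in TSHR-HEK293 cells after 30 min compound incubation at RT; HTRF reagents followed, with fluorescence intensity recorded after 1 h.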

Assay [6] in a line: qHTS assay to identify small molecule agonists of the hypoxia (HIF-1) signaling pathway - cell viability counter screen (AID 1224844; calls by dose curve; further: nearly all actives have a fitted effect of over 50% in size; further: potency means the concentration at half of the fitted maximal effect). The gist of the method:
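CellTiter-Glo luminescence read-out, 30 min RT, taken in the same wells as the beta-lactamase HRE reporter assay; HRE-bla ME-180 cells, 0.5% dialyzed FBS, 17 hr compound treatment at 37C, 5% CO2.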

The nature of assay [7]: qHTS assay to identify small molecule agonists of H2AX (AID 1224845; active means well fitted activation curve with a large enough effect in the signal ratio in the repeat runs, not every such curve was filed as active; the % refers to the signal ratio; further: potency means the concentration at half of the fitted maximal effect). A digest of the protocol: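 Wild-type CHO-K1 cells plated overnight, then exposed 3 hr at 37C to compounds at 15 concentrations (0.76% DMSO). Lysed, then HTRF anti-pH2AX(S139)-cryptate/anti-H2AX-d2 detection after 24 hr at room temperature; emissions 665 and 620 nm.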
Assay [8] is described as follows: qHTS assay to identify small molecule agonists of the hypoxia (HIF-1) signaling pathway (AID 1224846; active means well fitted activation curve with a large enough effect in the signal ratio in the repeat runs, not every such curve was filed as active; the % refers to the signal ratio). The gist of the method: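 Beta-lactamase FRET read-out (CCF4-AM substrate) from ME-180 cells carrying an HRE-driven bla reporter, after 17 hrs compound exposure at 37C/5% CO2. Cells were seeded at 2,000 per well in 0.5% dialyzed FBS medium and preincubated 5 hrs.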

A short description of assay [9]: qHTS assay to identify small molecule agonists of H2AX - cell viability counter screen (AID 1224847; calls by dose curve; further: nearly all actives have a fitted effect of over 30% in size; further: potency means the concentration at half of the fitted maximal effect). A digest of the protocol: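 Read-out: CellTiter-Glo luminescence, 30 min RT. Cells: wild-type CHO-K1, 1000/well, 10% FBS, plated overnight at 37C. Treatment: 15 concentrations, 3 hr, 37C, 0.76% DMSO.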
Assay [10] in a line: qHTS RealTime-Glo MT Cell Viability Assay in HepG2 cells - 24 hour (AID 1224867). Further: nearly all actives have a fitted effect of over 50% in size. A digest of the protocol:
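Compound treatment began 5 h after plating HepG2 cells (600/well) with NanoLuc luciferase and prosubstrate. Plates stayed at 37 C for 40 h; luminescence was captured at six time points, 0 h through 40 h.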

The nature of assay [11]: qHTS RealTime-Glo MT Cell Viability Assay in HEK293 cells - 32 hour (AID 1224868). Further: nearly all actives have a fitted effect of over 50% in size. Further: potency means the concentration at half of the fitted maximal effect. The gist of the method: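 Quantitative high-throughput screen of the Tox21 10K library in HEK293: cells and RealTime-Glo reagents plated together, compound added at 5 h, luminescence monitored through 40 h at 37 C.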
Assay [12] can be described thus: A CellTox Green Cytotoxicity Assay to monitor cytotoxicity in HEK293 cells - 0 hour (AID 1224869). Further: nearly all actives have a fitted effect of over 50% in size. The gist of the method:
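Read-out: fluorescence of a cell-impermeant cyanine dye staining DNA of dead cells, proportional to cytotoxicity. HEK293, 600 cells/well with reagent, compound (23 nL DMSO) added after 5 h; reads at 0, 8, 16, 24, 32, 40 h.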

The target in assay [13] is Nuclear receptor subfamily 1 group I member 3 (Homo sapiens) (UniProt Q14994). In words: qHTS assay to identify small molecule antagonists of the constitutive androstane receptor (CAR) signaling pathway (AID 1224838).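 Further: HepG2 cells stably expressing hCAR with CYP2B6 luciferase reporter stimulated by CITCO; nearly all actives have a fitted effect of over 40% in size.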 Further: potency means the concentration at half of the fitted maximal effect. The gist of the method:
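Read-out: ONE-Glo luciferase luminescence after 30 min at room temperature. HepG2-CYP2B6-hCAR double-stable cells, compounds in 15-point titration plus 50 nM CITCO final, 24 h at 37 C/5% CO2.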

Assay [14] can be described thus: qHTS assay to identify small molecule antagonists of the estrogen related receptor signaling pathway with the pleiotropic PPARgamma coactivator (PGC) from Tox21 10K library - cell viability counter screen (AID 1224840; active means well fitted cell-killing curve with a large enough effect in the repeat runs, not every such curve was filed as active; further: nearly all actives have a fitted effect of over 40% in size). A digest of the protocol:
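Fluorescence read-out of CellTiter-Fluor viability reagent, added after cells had been exposed to compound in DMSO for 17.5 h at 37 C; 30 min development at 37 C/5% CO2. Cells: PGC/ERR line, 2,000/well.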

The nature of assay [15]: qHTS assay to identify small molecule antagonists of the estrogen related receptor signaling pathway with the pleiotropic PPARgamma coactivator (PGC) from Tox21 10K library (AID 1224841; call rule not given here). The gist of the method: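 Luminescence read-out (One-Glo luciferase reagent, 30 min at room temperature) from PGC/ERR cells exposed to DMSO-dissolved test compounds for 18 h at 37 C; cells, 2,000 per well, had been preincubated 6 h before compound transfer.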

The nature of assay [16]: qHTS assay to identify small molecule agonists of the estrogen related receptor signaling pathway with the pleiotropic PPARgamma coactivator (PGC) from Tox21 10K library (AID 1224842). Further: nearly all actives have a fitted effect of over 15% in size. The gist of the method:
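PGC/ERR reporter cells (NTP line) were seeded 2,000 per well, rested 6 h at 37 C/5% CO2, then pin-dosed with compounds in DMSO for 18 h at 37 C; luciferase read by One-Glo luminescence after 30 min at room temperature.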

A short description of assay [17]: qHTS assay to identify small molecule antagonists of the estrogen related receptor (ERR) signaling pathway from Tox21 library (AID 1224848). Further: nearly all actives have a fitted effect of over 50% in size. The gist of the method:
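Tox21 10K compounds in DMSO tested for ERR pathway antagonism in NTP's ERR cell line; 18 h, 37 C exposure; ONE-Glo luminescence.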

Assay [18] is described as follows: qHTS assay to identify small molecule agonists of the estrogen related receptor (ERR) signaling pathway from Tox21 library (AID 1224849; calls by dose curve; further: nearly all actives have a fitted effect of over 15% in size). Particulars: ERR reporter cell line, ONE-Glo luciferase, 18 h; at 92.4 µM (top of the series) unless noted. The gist of the method:
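Luminescence readout (ONE-Glo, 30 min RT) after 18 h compound exposure at 37 C of NTP-supplied ERR reporter cells; cells were plated 6 h before compound addition by pin tool.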

“And” between values parts separate entries of the source, which are not always exact repeats. Identical values can stand only once. Unmarked numbers belong to inactive results. Inconclusive results are not listed. The source made the active and inactive calls. Unless noted, the call rests on the fitted dose curve; in most records, active means well fitted curve in the direction sought with a large enough effect in the repeat runs; inconclusive means weak or mixed curves; inactive means no such curve, though single readings can be large; an effect the other way counts as inactive or inconclusive.
On the % scale 0 is the no-effect control and ±100 the full control effect.

Thyrotropin receptor (Homo sapiens), sequence (P16473 whole entry, looked up): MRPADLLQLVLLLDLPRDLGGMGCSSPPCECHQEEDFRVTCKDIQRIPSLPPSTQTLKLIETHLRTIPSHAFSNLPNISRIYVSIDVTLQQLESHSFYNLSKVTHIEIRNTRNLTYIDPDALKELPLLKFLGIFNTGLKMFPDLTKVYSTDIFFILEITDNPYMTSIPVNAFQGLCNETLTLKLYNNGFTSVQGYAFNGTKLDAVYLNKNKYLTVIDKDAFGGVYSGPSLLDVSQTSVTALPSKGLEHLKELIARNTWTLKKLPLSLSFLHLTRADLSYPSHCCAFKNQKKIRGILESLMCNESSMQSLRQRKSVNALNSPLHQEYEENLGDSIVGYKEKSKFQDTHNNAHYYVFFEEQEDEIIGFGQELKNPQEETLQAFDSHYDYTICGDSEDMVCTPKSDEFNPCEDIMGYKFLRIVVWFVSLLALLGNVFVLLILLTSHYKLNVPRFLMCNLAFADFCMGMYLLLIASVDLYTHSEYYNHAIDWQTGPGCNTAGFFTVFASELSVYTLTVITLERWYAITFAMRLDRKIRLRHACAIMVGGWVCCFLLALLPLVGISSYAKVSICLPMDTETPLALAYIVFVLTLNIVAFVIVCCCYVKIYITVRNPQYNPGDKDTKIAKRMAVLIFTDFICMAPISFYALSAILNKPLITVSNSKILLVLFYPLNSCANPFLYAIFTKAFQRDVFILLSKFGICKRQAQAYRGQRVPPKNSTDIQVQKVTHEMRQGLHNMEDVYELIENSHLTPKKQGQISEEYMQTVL
Luciferin 4-monooxygenase (Photinus pyralis), sequence (P08659 whole entry, looked up): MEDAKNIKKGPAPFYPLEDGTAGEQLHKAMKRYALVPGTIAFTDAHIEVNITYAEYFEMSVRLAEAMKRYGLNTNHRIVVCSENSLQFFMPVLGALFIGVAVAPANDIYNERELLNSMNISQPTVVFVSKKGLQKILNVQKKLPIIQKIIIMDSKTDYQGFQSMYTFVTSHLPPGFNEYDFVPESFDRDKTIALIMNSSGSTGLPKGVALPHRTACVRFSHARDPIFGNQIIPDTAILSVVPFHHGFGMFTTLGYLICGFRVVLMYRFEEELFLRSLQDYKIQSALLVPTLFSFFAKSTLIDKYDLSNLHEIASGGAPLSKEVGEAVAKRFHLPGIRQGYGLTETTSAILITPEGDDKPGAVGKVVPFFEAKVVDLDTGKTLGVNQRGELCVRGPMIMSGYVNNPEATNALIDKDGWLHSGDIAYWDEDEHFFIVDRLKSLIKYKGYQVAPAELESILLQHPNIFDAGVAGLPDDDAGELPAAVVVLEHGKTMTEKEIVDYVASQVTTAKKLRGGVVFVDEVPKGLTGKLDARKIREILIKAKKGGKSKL
Nuclear receptor subfamily 1 group I member 3 (Homo sapiens), sequence (Q14994 whole entry, looked up): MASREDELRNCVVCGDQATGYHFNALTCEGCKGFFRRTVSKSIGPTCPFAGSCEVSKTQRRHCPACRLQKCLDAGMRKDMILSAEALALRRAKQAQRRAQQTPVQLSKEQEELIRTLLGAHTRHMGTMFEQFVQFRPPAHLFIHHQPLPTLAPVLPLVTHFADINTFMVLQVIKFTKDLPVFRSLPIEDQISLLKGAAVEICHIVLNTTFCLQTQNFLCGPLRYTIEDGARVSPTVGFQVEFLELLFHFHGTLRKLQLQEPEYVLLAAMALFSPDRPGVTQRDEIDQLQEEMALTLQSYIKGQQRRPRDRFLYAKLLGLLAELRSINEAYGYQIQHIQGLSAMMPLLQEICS

Regarding `CC1CC(CC2CCC(N)C(C)C2)CCC1N` (stereo unspecified), the Potency result in assay [1], in [2], in assay [3], in [4], in [5] and in [6] was “inactive” each time. For the same compound, the Potency result in assay [7], in assay [9], in [10] and in [12] was “inactive” throughout. For the same compound, the call in assay [8] was inactive. For the same compound, the Potency in assay [11] is 55.8 µM (active).
As for `O=S(=O)(Cl)c1ccccc1`, the Potency entry in [1], in assay [2], in assay [3], in assay [13], in [4] and in [14] was “inactive” in each case. The Potency result in [5], in assay [6], in assay [7], in assay [9], in [10] and in assay [11] was “inactive” throughout. The Potency entry in assay [12] is “inactive”. Moreover, the result in assay [8] was inactive.
As to `CCOP(=O)(OCC)SCCSCC`, the Potency result in assay [1], in assay [2], in [3], in [14], in assay [15] and in assay [16] was “inactive” each time. Moreover, the Potency entry in assay [5], in assay [6], in assay [9], in [17], in assay [10] and in [11] was “inactive” in each case. For the same compound, in [12], the Potency entry was “inactive”. Also, in assay [8], the compound was classed as inactive. The activity change, positive = activation in assay [18] was -5.82% and 8.45%.
Regarding `COc1nn(CSP(=S)(OC)OC)c(=O)s1`, the Potency was 35.6 µM (active) in assay [1] and 54.5 µM (active) in assay [4]. In addition, the Potency result in assay [2], in assay [3], in assay [10], in assay [11] and in [12] was “inactive” throughout. Besides, the result in assay [8] was inactive.
Consider `CCCCN(N=O)C(=N)N[N+](=O)[O-]`, for which the Potency entry in assay [1], in assay [2], in [3], in [4], in assay [14] and in assay [5] was “inactive” throughout. The Potency result in [9], in assay [10] and in assay [12] was “inactive” in each case. Besides, the results for the Potency in assay [13] and in assay [7] were 31.3 µM (active) and 103 µM (active), respectively. The compound was classed as inactive in assay [8].
As to `NS(=O)(=O)C(F)(F)C(F)(F)C(F)(F)C(F)(F)C(F)(F)C(F)(F)C(F)(F)C(F)(F)F`, the Potency result in assay [1], in assay [2], in assay [3], in [13], in assay [4] and in assay [14] was “inactive” each time. Further, the Potency entry in assay [15], in [5], in [7], in assay [9], in assay [17] and in assay [10] was “inactive” in each case. Besides, the Potency entry in [11] and in assay [12] was “inactive” each time. Besides, in assay [8], the compound was called inactive. For the same compound, the activity change, positive = activation in [18] was -39.9%.
On to `O=S1OC[C@@H]2[C@H](CO1)[C@]1(Cl)C(Cl)=C(Cl)[C@@]2(Cl)C1(Cl)Cl` (stereo partly specified), for which the Potency result in assay [1], in assay [2], in [3] and in assay [13] was “inactive” throughout. The Potency in assay [4] is 27.3 µM (active); in assay [5] it was 10.9 µM (active); in assay [6], 43.6 µM (active); in [9], 20.1 µM (active).
Turning to `O=C(OC1CCCCC1)c1ccccc1C(=O)OC1CCCCC1`, the Potency entry in [1], in [2], in assay [3], in assay [13], in assay [14] and in assay [6] was “inactive” throughout. Moreover, the Potency entry in [7], in assay [10], in assay [11] and in [12] was “inactive” in each case. Moreover, in [8], the result was inactive. For the same compound, the Potency in [9] was 106 µM (active).
For `COC(=O)c1cncn1C(C)c1ccccc1` (stereo unspecified), the Potency entry in [1], in [2], in [3], in assay [13], in assay [4] and in [14] was “inactive” throughout. Moreover, the Potency result in assay [5], in assay [6], in [7], in assay [9], in assay [10] and in [11] was “inactive” each time. In addition, the Potency entry in assay [12] is “inactive”. In addition, the outcome in [8] was inactive.
